HT1080-NT tox – kills 2HG-producing HT-1080-NT fibrosarcoma cells | 1.6% of 360,000 active | HT-1080-NT fibrosarcoma viability, CellTiter-Glo ATP luminescence, 48 h | Potency, µM (doses to about 46.1 µM), most hits filed as cytotoxic;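 further: NT is the 2HG producing partner of a matched IDH1 knockdown line; nearly all actives have a fitted effect of over 55% in size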
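Compounds were tested in concentration-response format on HT-1080-NT cells for 48 hours at 37 degrees C. Cell viability came from CellTiter-Glo luminescence; curves were classified by r2, response magnitude and activity.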
DT40 TDP1 no CPT – qHTS for Inhibitors of human tyrosyl-DNA phosphodiesterase 1 (TDP1): qHTS in cells in absence of CPT; DT40 Tdp1-/- hTDP1 cells, no CPT, ATP luminescence, 48 h; Potency, µM (series often up to 46.2 µM), actives largely listed as inhibitors; 15% of 420,000 active; AID 686978, 2013; further: nearly all actives have a fitted effect of over 55% in size
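DT40 Tdp1-/-;hTDP1 cells, no CPT (DMSO vehicle only), 400 cells/well; compounds pin-transferred; ≥48 hr, 37 °C; CellTiter-Glo 30 min RT dark, luminescence read.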
HepG2 viability – counter-screen for TGF-b inhibitors: cytotoxicity in HepG2 cells. HepG2 CAGA-GFP viability, ATP luminescence, 18 h. Potency, µM (titrated, usually from 46.1 µM), hits mostly cytotoxic. 0.76% of 410,000 active
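CellTiter-Glo luminescence gave cytotoxicity after 18 hours at 37 degrees C. The cells were HepG2 CAGA-GFP in 1% FBS DMEM, stimulated with 500 pg/mL TGF-beta after compound addition. %Activity was normalised to no-cell wells (complete cell-killing) and DMSO (no toxicity), and curves were fitted and classified.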
TDP1 cell CPT – DT40-hTDP1 cell growth loss with CPT; chicken DT40 Tdp1-/-;hTDP1 cells + 20 nM CPT, ATP luminescence, 48 h; Potency, µM (top dose mostly 46.2 µM), actives largely listed as inhibitors; 12% of 420,000 active; further: nearly all actives have a fitted effect of over 55% in size
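Cell growth measured by CellTiter-Glo luminescence after a minimum 48 h, 37 C compound exposure with 20 nM CPT in Tdp1-knockout DT40 cells stably expressing hTDP1, seeded 400/well; qHTS titration format.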
HT1080 IDH1KD tx – toxicity to HT-1080 IDH1 knockdown cells (counter line). HT-1080 IDH1 knockdown viability, ATP luminescence, 48 h. Potency, µM (doses to about 46.1 µM), hits mostly cytotoxic. 2% of 360,000 active
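HT-1080-IDH1KD cells (IDH1 knocked down), 750/well in RPMI with 5% FBS, treated with compound 48 h at 37 degrees C. Viability by CellTiter-Glo luminescence, normalised to DMSO and no-cell wells; concentration-response curves classed.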
TGFb SMAD3 inh – TGF-b pathway inhibition; HepG2 CAGA-GFP TGF-b/SMAD3 reporter, GFP fluorescence, 18 h; TGF-beta stimulated, 500 pg/mL final; Potency, µM (doses to about 46.1 µM), hits mostly inhibitors; 1.2% of 410,000 active; AID 588855; further: nearly all actives have a fitted effect of over 65% in size
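Smad-responsive CAGA-GFP expression was quantified in HEPG2 cells exposed to compounds and 500 pg/mL final TGF-beta for 18 h at 37 degrees C; unstimulated wells defined full inhibition.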
Hits are given with their value; . = inactive; ? = inconclusive; / = no result given; ! = repeats disagree; [ ] = another dose, or the depositor's remark. Shown are actives, neighbours in structure and some others; about 17% of the full set was active somewhere. The call rests on the fitted dose curve; in most records, active means well fitted curve in the direction sought with a large enough effect; inconclusive means small, poorly fitted or top-dose-only effect, or another doubt; inactive means no such curve, though single readings can be large; an effect the other way counts as inactive or inconclusive.

SMILES	HT1080-NT tox	DT40 TDP1 no CPT	HepG2 viability	TDP1 cell CPT	HT1080 IDH1KD tx	TGFb SMAD3 inh
COc1ccccc1NC(=O)CSc1nc2n[nH]c(C)c2c(=N)n1-c1ccccc1Cl	.[9.24 µM]	25.9µM	.	23.1µM	?	.
COC(=O)C1=COC(O[C@H]2OC(CO)[C@H](O)C(O)C2O)[C@H]2C1C(=O)C[C@@H]2C (stereo partly specified)	/	.[9.04 µM]	/	.[9.04 µM]	/	/
O=C1C2C3C=CC(O3)C2C(=O)N1Nc1ccccc1 (stereo unspecified)	.	.	.	.	.	.
Cc1ccc(NC(=S)Nc2cccc3cnccc23)cc1	.	16.4µM	.	?	.	.
O=C1CC(NS(=O)(=O)c2ccc(F)cc2)CN1c1ccc2c(c1)OCCO2 (stereo unspecified)	.	.	.	.	.	.
CCN1CCN(c2ccc(S(=O)(=O)N3CCOCC3)cc2NC(=O)c2ccccc2SC)CC1	.	.	.	.	.	.
CCN(CC(=O)NCc1ccc(Cl)cc1)C(=O)C1CCN(S(=O)(=O)c2ccc(OC)c(OC)c2)CC1	.	.	.	.	.	.
CCOc1ccc(-c2noc(CCC(=O)NCCc3ccccc3)n2)cc1OC	?	.	.	.	?	.
O=C(/C=C/c1ccc(O)cc1)c1ccccc1	.	?	.	.	.	.
O=C(CCN1C(=O)/C(=C\c2ccc(F)cc2)SC1=S)Nc1ccc(O)cc1	.	23.1µM	.	.	.	.
CCOC(=O)c1[nH]c(=S)n(-c2ccccc2)c1C(=O)OCC	.	.	.	.	.	.
O=C(COc1ccccc1)Nc1cccc(-c2nc3cc4ccccc4cc3[nH]2)c1	?	21µM	10µM	15µM	?	?
COCCCn1cc(CN2CC(N3CCN(Cc4cccc(C)c4)CC3)CS2(=O)=O)nn1 (stereo unspecified)	.	.	/	.	.	/
COc1ccc(C(=O)CCc2ccc(OC)c(OC)c2)cc1	.	18µM	.	?	.	.
CC(=O)c1ccccc1NC(=O)c1cc(S(=O)(=O)N2CCOCC2)ccc1N1CCCC1	.	21µM	.	?	.	.
Cc1ccc(-n2ncc(C(=O)NCCN3CCN(C)CC3)c2C2CCN(C(=O)OC(C)(C)C)CC2)cc1	/	?	.	?	/	.
O=c1[nH]nnc2cc(Cl)ccc12	.	.	.	.	.	.
CCOc1ccc(-c2nnc(-c3ccncc3)o2)cc1	.	?	.	21µM	.	.
C#CCOCC1CNC(=S)O1 (stereo unspecified)	.	.	.	.	.	.
COc1ccccc1NC(=O)Cn1c(=O)n(Cc2cccs2)c(=O)c2cccnc21	/	.	.	21µM	/	.
Cc1nn(C)cc1/C=N/NC(=S)Nc1ccc(Cl)cc1Cl	.	?	.	0.52µM	.	.
COCC1CCCCN1C(=O)c1ccc2oc(CCCc3ccccc3)nc2c1 (stereo unspecified)	.	23µM	.	18µM	.	?
Cc1cc(=O)c(C(=O)NCCc2ccccn2)c2n1-c1ccccc1SC(c1cccs1)C2 (stereo unspecified)	/	.	/	.[9.04 µM]	/	/
Cc1onc(-c2ccccc2)c1C(=O)Nc1ccc(Cl)c(S(=O)(=O)N2CCOCC2)c1	.	.	.	.	.	.
Cc1cc(-n2c(SCc3ccccc3F)nc3n[nH]c(C)c3c2=N)ccc1Cl	?	?	.	?	20.6µM	.
SMILES	HT1080-NT tox	DT40 TDP1 no CPT	HepG2 viability	TDP1 cell CPT	HT1080 IDH1KD tx	TGFb SMAD3 inh
O=C(Oc1ccccc1Cl)c1ccccc1	.	.	.	.	.	.
O=C(Oc1cccc2c(O)cccc12)c1ccco1	.	12µM	.	21µM	.	.
C[C@H]1O[C@H](C2CCCC2)CC2=C1C(=O)OC(C)(C)O2	.	.	/	.	.	/
CCOc1ccc(-c2nnc(SCC(=O)NCCC(C)C)nc2-c2ccc(OCC)c(OC)c2)cc1OC	/	?	.	14.6µM	/	.
Cc1c(Cl)cccc1NC(=O)CSc1ccc(-c2ccccn2)nn1	/	23µM	.	?	/	?
CC(C)(C)N1CC(c2nc3ccccc3n2CCOc2ccccc2)CC1=O (stereo unspecified)	.	?	.	?	.	.

From PubChem
